# Measured values reported in article doi:10.1101/2025.08.08.669391.
# Legend:
# Test in all cases: cross-linking mass spectrometry
# Details in all cases: DSSO, not determined
# AIF1L = AIF1L (UniProt Q9BQI0)
# B4GALNT4 = B4GALNT4 (UniProt Q76KP1)
# CCT2 = CCT2 (UniProt P78371)
# CCT4 = CCT4 (UniProt P50991)
# MEPE = MEPE (UniProt Q9NQ76)
# SF3B1 = SF3B1 (UniProt O75533)
# SMC4 = SMC4 (UniProt Q9NTJ3)
# SNU13 = SNU13 (UniProt P55769)
# TPPP3 = TPPP3 (UniProt Q9BW30)
# TRIM28 = TRIM28 (UniProt Q13263)
# XRCC5 = XRCC5 (UniProt P13010)
# Sequence of UniProt P13010 (P13010 whole entry): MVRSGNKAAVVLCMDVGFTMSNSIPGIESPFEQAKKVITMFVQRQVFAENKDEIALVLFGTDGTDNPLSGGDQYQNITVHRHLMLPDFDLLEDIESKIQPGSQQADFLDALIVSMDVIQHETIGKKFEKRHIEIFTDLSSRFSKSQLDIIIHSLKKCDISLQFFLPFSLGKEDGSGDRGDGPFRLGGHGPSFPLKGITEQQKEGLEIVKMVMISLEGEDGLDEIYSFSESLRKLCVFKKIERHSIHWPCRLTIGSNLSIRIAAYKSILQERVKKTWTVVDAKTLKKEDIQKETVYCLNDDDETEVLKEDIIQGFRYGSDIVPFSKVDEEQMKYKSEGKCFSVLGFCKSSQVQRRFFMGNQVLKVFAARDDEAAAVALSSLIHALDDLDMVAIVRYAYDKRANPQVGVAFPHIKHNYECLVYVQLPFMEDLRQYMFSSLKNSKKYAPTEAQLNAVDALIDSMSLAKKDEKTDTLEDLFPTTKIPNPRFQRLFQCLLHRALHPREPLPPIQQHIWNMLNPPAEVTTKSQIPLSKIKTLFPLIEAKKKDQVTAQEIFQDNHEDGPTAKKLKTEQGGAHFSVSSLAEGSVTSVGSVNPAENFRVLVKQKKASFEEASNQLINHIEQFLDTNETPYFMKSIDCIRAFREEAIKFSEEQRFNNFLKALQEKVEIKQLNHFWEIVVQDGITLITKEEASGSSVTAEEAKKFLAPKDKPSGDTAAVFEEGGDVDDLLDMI
# Sequence of UniProt O75533 (O75533 whole entry): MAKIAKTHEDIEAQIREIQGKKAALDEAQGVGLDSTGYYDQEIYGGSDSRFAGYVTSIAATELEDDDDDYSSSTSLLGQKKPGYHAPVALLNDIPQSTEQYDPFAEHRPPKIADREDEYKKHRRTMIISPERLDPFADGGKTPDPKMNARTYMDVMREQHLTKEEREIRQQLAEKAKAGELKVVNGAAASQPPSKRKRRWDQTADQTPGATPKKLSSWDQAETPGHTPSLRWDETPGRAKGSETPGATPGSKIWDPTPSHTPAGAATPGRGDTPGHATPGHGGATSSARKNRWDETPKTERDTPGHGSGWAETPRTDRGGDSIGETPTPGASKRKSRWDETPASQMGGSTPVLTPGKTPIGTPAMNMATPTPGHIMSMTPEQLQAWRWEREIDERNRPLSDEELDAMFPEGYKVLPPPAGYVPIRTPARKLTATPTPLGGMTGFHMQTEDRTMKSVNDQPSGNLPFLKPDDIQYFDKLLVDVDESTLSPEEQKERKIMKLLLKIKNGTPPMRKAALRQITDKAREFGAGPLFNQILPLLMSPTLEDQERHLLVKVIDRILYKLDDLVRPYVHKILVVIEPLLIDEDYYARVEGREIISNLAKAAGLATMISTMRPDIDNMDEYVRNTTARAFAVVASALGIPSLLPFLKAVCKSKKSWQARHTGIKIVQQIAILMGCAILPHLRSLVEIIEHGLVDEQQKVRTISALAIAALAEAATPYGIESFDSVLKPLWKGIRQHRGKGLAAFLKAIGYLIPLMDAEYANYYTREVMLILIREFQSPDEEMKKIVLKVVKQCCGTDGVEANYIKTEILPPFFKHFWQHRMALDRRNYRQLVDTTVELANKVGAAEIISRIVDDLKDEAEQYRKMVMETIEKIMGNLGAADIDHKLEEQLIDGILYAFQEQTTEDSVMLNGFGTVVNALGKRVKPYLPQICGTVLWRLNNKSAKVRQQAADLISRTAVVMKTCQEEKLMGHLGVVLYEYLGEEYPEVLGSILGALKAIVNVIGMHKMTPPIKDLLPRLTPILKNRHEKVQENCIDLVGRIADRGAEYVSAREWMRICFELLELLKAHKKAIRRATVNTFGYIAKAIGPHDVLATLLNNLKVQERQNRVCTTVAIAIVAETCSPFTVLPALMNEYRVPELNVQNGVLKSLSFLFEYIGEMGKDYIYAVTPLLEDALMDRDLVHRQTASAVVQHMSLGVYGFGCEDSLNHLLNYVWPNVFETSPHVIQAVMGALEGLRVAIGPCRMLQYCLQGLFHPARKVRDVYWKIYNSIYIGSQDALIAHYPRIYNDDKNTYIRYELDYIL
# Sequence of UniProt Q9BQI0 (Q9BQI0 whole entry): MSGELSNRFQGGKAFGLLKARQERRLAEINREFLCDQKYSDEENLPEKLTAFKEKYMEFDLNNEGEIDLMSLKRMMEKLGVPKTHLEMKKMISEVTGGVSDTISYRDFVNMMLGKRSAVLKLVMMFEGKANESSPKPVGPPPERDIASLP
# Sequence of CLEC4F (Q8N1N0 whole entry): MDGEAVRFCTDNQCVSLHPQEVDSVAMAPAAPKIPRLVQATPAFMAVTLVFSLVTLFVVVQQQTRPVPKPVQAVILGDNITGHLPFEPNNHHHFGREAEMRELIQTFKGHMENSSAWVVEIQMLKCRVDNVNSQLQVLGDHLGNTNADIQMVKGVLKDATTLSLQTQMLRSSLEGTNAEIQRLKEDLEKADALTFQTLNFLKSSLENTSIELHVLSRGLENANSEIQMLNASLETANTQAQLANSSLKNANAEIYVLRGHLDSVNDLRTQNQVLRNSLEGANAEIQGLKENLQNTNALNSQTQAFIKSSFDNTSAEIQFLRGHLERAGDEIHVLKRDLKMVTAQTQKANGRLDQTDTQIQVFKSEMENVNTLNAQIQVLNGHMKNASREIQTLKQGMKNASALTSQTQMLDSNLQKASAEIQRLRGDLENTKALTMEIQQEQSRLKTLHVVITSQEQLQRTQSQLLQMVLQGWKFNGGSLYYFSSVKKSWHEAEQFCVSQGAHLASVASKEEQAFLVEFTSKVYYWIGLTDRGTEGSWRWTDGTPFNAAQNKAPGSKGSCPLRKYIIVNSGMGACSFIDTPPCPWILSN
# Sequence of UniProt P78371 (P78371 whole entry): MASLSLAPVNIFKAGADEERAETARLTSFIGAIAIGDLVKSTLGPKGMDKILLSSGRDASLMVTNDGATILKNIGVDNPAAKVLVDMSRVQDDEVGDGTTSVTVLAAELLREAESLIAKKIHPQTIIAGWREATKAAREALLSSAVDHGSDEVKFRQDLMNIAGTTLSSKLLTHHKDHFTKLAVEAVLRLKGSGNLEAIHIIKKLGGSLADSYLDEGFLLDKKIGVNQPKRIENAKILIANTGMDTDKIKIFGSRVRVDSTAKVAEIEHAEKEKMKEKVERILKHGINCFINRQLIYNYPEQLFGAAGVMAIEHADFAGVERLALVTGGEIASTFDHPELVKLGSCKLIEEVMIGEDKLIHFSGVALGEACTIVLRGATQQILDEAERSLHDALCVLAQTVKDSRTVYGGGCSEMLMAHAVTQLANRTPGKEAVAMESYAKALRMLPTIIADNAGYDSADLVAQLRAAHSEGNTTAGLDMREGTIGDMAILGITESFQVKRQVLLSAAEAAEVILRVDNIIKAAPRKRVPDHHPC
# Sequence of XRCC6 (P12956 whole entry): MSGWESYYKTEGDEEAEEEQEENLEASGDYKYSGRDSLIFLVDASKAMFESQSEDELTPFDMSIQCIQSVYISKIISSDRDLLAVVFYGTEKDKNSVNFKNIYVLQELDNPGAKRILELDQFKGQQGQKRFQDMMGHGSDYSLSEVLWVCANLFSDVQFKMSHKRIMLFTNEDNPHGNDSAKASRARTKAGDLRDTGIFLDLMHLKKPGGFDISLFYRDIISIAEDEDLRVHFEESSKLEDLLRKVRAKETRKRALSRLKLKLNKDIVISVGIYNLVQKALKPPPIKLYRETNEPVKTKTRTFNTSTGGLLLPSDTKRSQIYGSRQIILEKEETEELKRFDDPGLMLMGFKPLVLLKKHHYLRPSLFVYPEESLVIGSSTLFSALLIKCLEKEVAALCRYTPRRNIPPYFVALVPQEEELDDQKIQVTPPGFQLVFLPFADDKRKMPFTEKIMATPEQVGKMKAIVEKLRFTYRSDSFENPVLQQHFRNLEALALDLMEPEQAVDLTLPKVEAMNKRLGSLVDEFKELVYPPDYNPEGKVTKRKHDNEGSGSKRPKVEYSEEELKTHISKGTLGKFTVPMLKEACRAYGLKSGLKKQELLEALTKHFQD
# Sequence of UniProt Q76KP1 (Q76KP1 whole entry): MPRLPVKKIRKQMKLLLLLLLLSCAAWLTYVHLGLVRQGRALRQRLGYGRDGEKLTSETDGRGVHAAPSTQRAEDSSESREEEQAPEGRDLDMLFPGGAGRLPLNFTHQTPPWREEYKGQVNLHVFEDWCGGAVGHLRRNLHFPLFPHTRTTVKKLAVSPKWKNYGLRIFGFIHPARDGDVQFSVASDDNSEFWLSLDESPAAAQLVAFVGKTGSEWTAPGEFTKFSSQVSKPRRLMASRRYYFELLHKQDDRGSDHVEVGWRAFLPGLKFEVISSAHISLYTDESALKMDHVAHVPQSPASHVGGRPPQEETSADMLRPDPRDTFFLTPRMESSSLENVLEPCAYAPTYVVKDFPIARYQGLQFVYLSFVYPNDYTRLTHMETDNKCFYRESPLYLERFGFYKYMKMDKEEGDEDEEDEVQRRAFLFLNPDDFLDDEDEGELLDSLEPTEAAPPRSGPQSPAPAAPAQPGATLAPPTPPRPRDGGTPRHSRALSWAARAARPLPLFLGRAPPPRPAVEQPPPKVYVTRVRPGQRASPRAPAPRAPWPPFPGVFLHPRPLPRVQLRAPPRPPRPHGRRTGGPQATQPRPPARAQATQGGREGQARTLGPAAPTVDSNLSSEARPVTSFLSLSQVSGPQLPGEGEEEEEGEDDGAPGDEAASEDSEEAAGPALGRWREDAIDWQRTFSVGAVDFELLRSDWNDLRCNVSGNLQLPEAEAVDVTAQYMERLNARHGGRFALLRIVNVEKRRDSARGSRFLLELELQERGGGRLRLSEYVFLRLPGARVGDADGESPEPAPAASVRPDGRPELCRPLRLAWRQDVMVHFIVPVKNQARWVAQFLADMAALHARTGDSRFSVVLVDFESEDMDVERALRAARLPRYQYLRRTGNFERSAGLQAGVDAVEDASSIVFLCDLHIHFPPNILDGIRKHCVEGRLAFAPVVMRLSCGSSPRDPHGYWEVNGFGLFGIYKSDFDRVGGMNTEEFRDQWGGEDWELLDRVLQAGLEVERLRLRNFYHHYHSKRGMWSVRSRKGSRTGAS
substance,measurement,setting,value
"CLEC4F, Q8N1N0",cross-linked residues,AIF1L,K474 - K129
"EPRS1, P07814",cross-linked residues,B4GALNT4,K300 - K232
"CCT4, P50991",cross-linked residues,CCT2,K21 - K522
"TCP1, P17987",cross-linked residues,CCT4,K126 - K55
"EPHX2, P34913",cross-linked residues,MEPE,K55 - K369
"HTATSF1, O43719",cross-linked residues,SF3B1,K297 - K333
"SMC2, O95347",cross-linked residues,SMC4,K580 - K731
"NOP56, O00567",cross-linked residues,SNU13,K396 - K86
"VIM, P08670",cross-linked residues,TPPP3,K223 - K48
"BCL9, O00512",cross-linked residues,TRIM28,K1244 - K289
"XRCC6, P12956",cross-linked residues,XRCC5,K317 - K282
